# HT1080NT lethal – kills 2HG-producing HT-1080-NT fibrosarcoma cells; HT-1080-NT fibrosarcoma viability, CellTiter-Glo ATP luminescence, 48 h; 360,000 tested, 1.6% active; Potency, µM (highest dose often 46.1 µM), actives largely listed as cytotoxic;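 also: NT is the 2HG producing partner of a matched IDH1 knockdown line; nearly all actives have a fitted effect of over 55% in size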
#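 Compounds were tested in concentration-response format on HT-1080-NT cells for 48 hours at 37 degrees C. Cell viability came from CellTiter-Glo luminescence; curves were classified by r2, response magnitude and activity.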
# HepG2 tox – kills HepG2 cells in TGF-b inhibitor counter-screen; HepG2 CAGA-GFP viability, ATP luminescence, 18 h; Potency, µM (series often up to 46.1 µM), usual class: cytotoxic; 410,000 tested, 0.76% active; AID 588856
#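 HepG2 CAGA-GFP cells (1000/well, DMEM with 1% FBS) received compound, then TGF-beta at 500 pg/mL final, and were incubated 18 hours at 37 degrees C. Viability was read by CellTiter-Glo luminescence. Media-only wells were set as complete cell-killing and DMSO as no toxicity.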
# HT1080 IDH1KD tx – toxicity to HT-1080 IDH1 knockdown cells (counter line) | AID 686971 | 360,000 tested, 2% active | Potency, µM (titrated, usually from 46.1 µM), most hits filed as cytotoxic | HT-1080 IDH1 knockdown viability, ATP luminescence, 48 h
#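 Using the IDH1-knockdown HT-1080 line run in the same batch and compound series as the NT line, viability after 48 h at 37 °C was determined by CellTiter-Glo luminescence and expressed as % activity.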
# KB-V1 cytotox – kills drug-selected multidrug resistant KB-V1 cells | Potency, µM (series often up to 46.1 µM), hits mostly cytotoxic | AID 1347076 | 400,000 tested, 3.4% active | KB-V1 MDR cells viability, CellTiter-Glo, 72 h; also: nearly all actives have a fitted effect of over 60% in size
#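 KB-V1 cells (P-gp-expressing MDR subline of KB-3-1) in phenol-red-free DMEM with 10% FBS were exposed to library compounds over a concentration series for 72 h at 37 degrees C. Viability read by CellTiter-Glo luminescence; concentration-effect curves fitted after normalization.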
# TGFb inhibitor – blocks TGF-b signaling. AID 588855. HepG2 CAGA-GFP TGF-b/SMAD3 reporter, GFP fluorescence, 18 h; TGF-beta stimulated, 500 pg/mL final. 410,000 tested, 1.2% active. Potency, µM (doses to about 46.1 µM), most hits filed as inhibitors; also: nearly all actives have a fitted effect of over 65% in size
#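 HEPG2 CAGA-GFP, 1000 cells/well; 2 h settle, 37 C; cpd via pin tool; TGF-b 500 pg/mL final; 18 h, 37 C; GFP imaging ex488/em500-530; %Activity normalised to -TGF-b and +DMSO controls; CRC fit, curve class.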
# KB-3-1 tox – KB-3-1 parental cell cytotoxicity; 400,000 tested, 1.4% active; Potency, µM (highest dose often 46.1 µM), actives largely listed as cytotoxic; KB-3-1 viability, CellTiter-Glo ATP luminescence, 72 h; also: nearly all actives have a fitted effect of over 60% in size
#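 Viability of parental KB-3-1 cells, measured by CellTiter-Glo luminescence, followed a 72 h incubation at 37 °C with pinned compounds in phenol-red-free DMEM containing 10% FBS.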
# A number is an active result; n = inactive; u = inconclusive; x = not tested or not shown. Shown are actives, neighbours in structure and some others; about 6.6% of the full set was active somewhere. Calls follow the shape of the dose curve; as a rule, active = well fitted curve in the direction sought with a large enough effect; inconclusive = small, poorly fitted or top-dose-only effect, or another doubt; inactive = no such curve, though single readings can be large; an effect the other way counts as inactive or inconclusive.
SMILES,HT1080NT lethal,HepG2 tox,HT1080 IDH1KD tx,KB-V1 cytotox,TGFb inhibitor,KB-3-1 tox
Cc1ccc(S(=O)(=O)N2[C@H](c3ccc(Cl)cc3)CC(=O)[C@@H]3CN(S(=O)(=O)c4ccccc4C)[C@H](c4ccc(Cl)cc4)C[C@@H]32)cc1,u,n,n,n,n,n
CO/N=C/c1ccc(N2CCN(C(=O)c3ccc(Cl)cc3Cl)CC2)c([N+](=O)[O-])c1,u,n,u,2.59µM,n,13µM
O=C(N/N=C/c1ccc([N+](=O)[O-])o1)c1cc(-c2ccncc2)nc2ccccc12,4µM,n,u,u,n,u
COc1ccc(-c2ccc3c(c2)O[C@@H](CN(C)C(=O)c2ccccc2F)[C@@H](C)CN([C@@H](C)CO)S3(=O)=O)cc1,n,n,n,n,n,n
Cc1cc(NC(=O)CSCC(=O)Nc2cc(Cl)ccc2N2CCN(C)CC2)no1,n,n,n,n,n,n
O=C(CSc1n[nH]c(=O)n1Cc1ccccc1)Nc1ccc(F)c(F)c1F,n,n,n,16µM,n,u
CCCn1c(SCc2nc3sc(C)c(C)c3c(=O)[nH]2)nc2ccccc2c1=O,n,n,n,9.2µM,n,n
Cc1nnc(SCC(=O)N(C)CC(=O)Nc2ccc(F)cc2)n1Cc1ccccc1,n,n,n,n,n,n
O=C(Nc1ccc(S(=O)(=O)N2CCCC2)cc1)C1CC(=O)N(CCc2ccccc2)C1 (stereo not given),n,n,n,n,n,n
O=c1[nH]c(Cc2ccccc2)nc2scc(-c3ccccc3)c12,n,n,n,n,n,n
Cc1cc(C)n(-c2nc(Nc3ccccc3)nc(-n3nc(C)cc3C)n2)n1,n,n,n,n,n,n
COc1ccccc1OCC(=O)Nc1cc(S(=O)(=O)N2CCOCC2)ccc1N1CCCCC1,n,n,n,n,n,n
CC(C)[C@H](NC(=O)OC(C)(C)C)c1nnc(SCc2cccc(F)c2)o1,n,n,n,13µM,n,n
O=C(NC(NC(=S)Nc1ccc(Cl)cc1Cl)C(Cl)(Cl)Cl)c1cccc([N+](=O)[O-])c1 (stereo not given),u,13µM,u,u,u,u
COc1ccccc1NC(=O)c1oc2ccccc2c1NC(=O)Cc1cccs1,x,n,x,n,n,n
COc1ccc(-[n+]2c(C)cc(/C=C3\Sc4ccccc4N3C)cc2C)cc1,4.11µM,n,2.31µM,u,n,u
CC1C(=O)C(C)C(c2cc(Cl)ccc2O)NC1c1cc(Cl)ccc1O (stereo not given),16.4µM,n,23.1µM,n,u,n
Cc1ccccc1NC(=S)N(Cc1ccccn1)Cc1ccccc1Cl,n,n,n,n,u,n
CN(Cc1ccco1)C(=O)c1ccc2c(c1)N(Cc1ccccc1F)C(=O)c1ccccc1S2,x,n,x,x,n,x
CCCCc1c(-c2ccccc2OC)ncn1Cc1ccc(-c2ccccc2)cc1,u,x,u,10.3µM,x,u
CCOc1ccc(NC(=O)CN2CCN(S(=O)(=O)c3ccc(OC)cc3)CC2)cc1,x,n,x,n,n,n
CCOC(=O)C1=CCN(S(=O)(=O)c2ccccc2C)C1c1cccc(Cl)c1 (stereo not given),n,x,u,21µM,x,u
CCCn1c(-c2ccc(S(=O)(=O)N3CCOCC3)cc2)csc1=Nc1ccc(OCC)cc1,x,n,x,n,n,n
CN(C(=O)c1ccc(N2CCOCC2)c([N+](=O)[O-])c1)C1CCCCC1,n,n,n,n,n,n
O=C(Oc1cccc(/C=N/Nc2nc(Nc3ccccc3)nc(N3CCOCC3)n2)c1)c1ccco1,n,n,u,15µM,n,n
SMILES,HT1080NT lethal,HepG2 tox,HT1080 IDH1KD tx,KB-V1 cytotox,TGFb inhibitor,KB-3-1 tox
O=C1/C(=C\c2cc([N+](=O)[O-])ccc2O)SC(=S)N1Cc1ccc(Cl)cc1,23.1µM,n,23.1µM,23.1µM,n,u
Cc1ccc(Nc2nc(N)nc(CN3CCN(c4ccccc4)CC3)n2)cc1Cl,n,n,u,16µM,u,n
CCc1cccc2c(C(=O)CN3C(=O)N(C)C4(CCCCC4)C3=O)c[nH]c12,18.4µM,n,16.4µM,n,u,u
C/C(=N\Nc1cc(-c2ccccc2)nc(-c2ccc(Br)cc2)n1)c1cccc(N)c1,11µM,n,18µM,15µM,u,n
CCC(Sc1nc2ccccc2c2nc(CCn3c(C)nc4ccccc43)nn12)C(=O)Nc1ccc(F)cc1 (stereo not given),x,n,x,n,n,n
CCN(C[C@H]1N[C@@](CC)(C(=O)OC)[C@H]2C(=O)N(C)C(=O)[C@@H]12)S(=O)(=O)c1ccc(F)cc1,n,n,n,n,n,n
COc1cc(CNc2ncnc3c2ncn3[C@H]2CN(Cc3ccc(-c4ccccc4)cc3)C[C@@H](CO)O2)cc(OC)c1OC,u,n,u,n,u,u
COC(=O)c1cc(OC)c(OC)cc1NC(=O)c1ccc(C)cc1,n,n,n,3.26µM,n,n
COc1ccc(NS(=O)(=O)c2cc(NC(=O)COc3ccc(OC)cc3)ccc2N2CCOCC2)cc1,n,n,n,2.3µM,n,n
COc1ccc(C(C(=O)NC2CCCCC2)N(C(=O)CCl)c2ccc(OC)cc2)cc1 (stereo not given),1.6µM,n,1.2µM,3.7µM,u,5.8µM
O=C(NCCO)C(=O)c1c(-c2ccc(Cl)cc2)cc2ccccn12,n,n,n,n,n,n
NC(Cc1ccc(F)cc1)c1csc(Nc2nccc(C(F)(F)F)n2)n1 (stereo not given),23µM,n,15µM,n,u,n
O=C(N/N=C/c1ccc([N+](=O)[O-])cc1)c1ccc(NS(=O)(=O)c2cccs2)cc1,n,n,n,n,n,n
COc1ccc(-c2cnc3c(NC(C)=O)cc(-c4ccc(C(=O)NC5CC5)cc4)cn23)cc1OC,n,n,n,n,n,n
CC(C)Sc1ncc(Cl)c(C(=O)N(Cc2ccc(F)cc2)C2CCS(=O)(=O)C2)n1 (stereo not given),x,n,x,n,n,n
C/C(=N\NC(=O)c1ccc(OC2CCCC2)cc1)c1ccc(O)cc1,n,n,n,u,n,3.7µM
COCCN1CCN(C(=O)c2ccc3nc(Cc4ccc(OC)c(OC)c4)oc3c2)CC1,7.3µM,n,n,u,n,4.6µM
COc1cc(NC(=O)c2c(-c3ccc(C)cc3)nnc3ccccc23)cc(OC)c1OC,x,n,x,n,n,n
C=CCOCCN(C)C1=NS(=O)(=O)c2cc([N+](=O)[O-])ccc21,n,14µM,u,n,u,u
c1nc(NCCCN2CCCCC2)c2cc(-c3ccc4c(c3)OCO4)ccc2n1,x,x,x,n,x,u
COc1ccc(CSCC(=O)N/N=C/c2ccc(OCC(=O)N3CCCCC3)cc2)cc1,n,n,n,n,n,n
Cc1ccsc1CCN1C(=O)N(c2ccccc2)C(=O)C1CC(=O)Nc1ccc(F)cc1 (stereo not given),x,n,x,u,u,23µM
CCc1ccccc1NC(=O)c1ccc(CN2CCC(Cc3ccccc3)CC2)cc1,21µM,n,u,n,u,u
Cc1ccc(-c2nnc3sc(C4COc5ccccc5O4)nn23)cc1 (stereo not given),n,n,n,n,n,n
O=C(CCSCc1cnn(-c2ccccc2)c1-n1cccc1)NCc1ccccc1Cl,x,n,x,x,u,x
CN(C)c1ccc(N/C=C/C(=O)c2ccccc2)cc1,8.9µM,n,u,u,n,n
COc1ccc(-c2n[nH]c(C)c2-c2ccc(Cl)cc2)c(O)c1,21µM,n,21µM,n,u,u
